Assay in all cases: qHTS profiling for inhibitors of Plasmodium falciparum proliferation (AID 504749); further: nearly all actives have a fitted effect of over 60% in size
Holding throughout (conditions): P. falciparum in erythrocytes, SYBR Green DNA, 72 h; series mostly up to 28.7 µM

Experiment [1] deals with 7G8. An outline of the steps:
(§1)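 Fluorescence of SYBR Green-bound parasite DNA, read at 485/535 nm, served as the growth measure. Infected erythrocytes were cultured with compound 72 h; artemisinin (0.29 uM) and DMSO wells defined the normalization range.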

Experiment [2] deals with C2A. An outline of the steps:
as §1

For experiment [3], the system named is CP192. Summed up: as §1
Experiment [4] concerns CP194. Summed up: as §1
Experiment [5] has as its system CP203. An outline of the steps: as §1
Experiment [6] relates to CP211. An outline of the steps: as §1
In experiment [7] the test system is CP217. An outline of the steps: as §1
Experiment [8] deals with CP237. An outline of the steps:
as §1

Experiment [9] concerns CP266. An outline of the steps:
as §1

For experiment [10], the system named is CP268. An outline of the steps:
as §1

The test system of experiment [11] is CP269. Summed up:
as §1

The test system of experiment [12] is CP291. Summed up:
as §1

Experiment [13] has as its system CP329. An outline of the steps:
as §1

In experiment [14] the test system is DIV30. Summed up: as §1
Experiment [15] deals with HB3. Summed up: as §1
For experiment [16], the system named is P94_40. An outline of the steps: as §1
The test system of experiment [17] is PC15. Summed up:
as §1

Experiment [18] deals with PC26. Summed up: as §1
Experiment [19] deals with PC49. An outline of the steps:
as §1

In experiment [20] the test system is SC27B. An outline of the steps:
as §1

Results filed as inconclusive are left out. The source made the active and inactive calls. The call rests on the fitted dose curve; in most records, active means well fitted inhibition curve with a large enough effect; inconclusive means small, poorly fitted or top-dose-only effect; inactive means flat fitted curve, though single readings scatter. Numbered stars: 1 amine (or outer) side, 2 acyl side, 3 side chain; on linkers, the order of the positions; unused ones are H or OH. Bridge positions count the residues as written; N and C are the ends. Square brackets hold non-standard residues; d marks the D form. Peptide text beside a SMILES is read from it. * marks the point of attachment. ξ: configuration not given here. ΔAla(Z-3-ureido) = NC(=O)N/C=C(\N)C(=O)O; X2 = NC1=NC(O)CC(C(N[*:1])C(=O)[*:2])N1; ξβ3hOrn = NCCCC(N)CC(=O)*; Dap = NC[CH](N)C(=O)O
Potency means the concentration at half of the fitted maximal effect.

On to `CC(N)C(=O)NCC(=O)NC1CSSCC(C(=O)O)NC(=O)C(CO)NC(=O)C(C(C)O)NC(=O)C(Cc2ccccc2)NC(=O)C(C(C)O)NC(=O)C(CCCCN)NC(=O)C(Cc2c[nH]c3ccccc23)NC(=O)C(Cc2ccccc2)NC(=O)C(Cc2ccccc2)NC(=O)C(CC(N)=O)NC(=O)C(CCCCN)NC1=O` (centres undefined), for which the Potency result in [1], in [2], in experiment [3], in [4], in experiment [5] and in experiment [6] was “inactive” throughout. Further, the Potency entry in experiment [7], in [8], in experiment [9], in experiment [10], in experiment [11] and in experiment [12] was “inactive” throughout. Besides, the Potency result in [13], in experiment [14], in [15], in experiment [16], in experiment [17] and in [18] was “inactive” in each case. Further, the Potency entry in experiment [19] and in [20] was “inactive” in each case.

Turning to `O=C1/C(=C\c2cccs2)CCC/C1=C/c1cccs1`, the Potency result in experiment [2], in experiment [3], in experiment [4], in experiment [5], in experiment [6] and in [7] was “inactive” in each case. In addition, the Potency result in experiment [8], in experiment [9], in experiment [10], in experiment [11], in [12] and in [13] was “inactive” in each case. The Potency entry in experiment [14], in [15], in experiment [16], in experiment [17], in experiment [18] and in [19] was “inactive” in each case. For the same molecule, in experiment [20], the Potency result is “inactive”.

As for `O=C(O)c1ccccc1-c1c2cc(Br)c(=O)c(Br)c-2oc2c(Br)c(O)c(Br)cc12`, the Potency result in [1], in [2], in [3], in [4], in [5] and in experiment [6] was “inactive” each time. In addition, the Potency entry in experiment [7], in experiment [8], in [10], in experiment [11], in [12] and in [13] was “inactive” in each case. Moreover, the Potency entry in [14], in [15], in experiment [16], in experiment [17], in experiment [18] and in [19] was “inactive” throughout. Besides, the Potency entry in experiment [20] is “inactive”.

For `NCCCC(N)CC(=O)NC1CNC(=O)C(C2CC(O)N=C(N)N2)NC(=O)/C(=C/NC(N)=O)NC(=O)C(CO)NC(=O)C(CO)NC1=O` (stereo not drawn) (ξβ3hOrn-[Dap]SS[ΔAla(Z-3-ureido)][X2]; lactam 1-C; configuration not given here), the Potency entry in experiment [1], in experiment [2], in [3], in experiment [4], in experiment [5] and in experiment [6] was “inactive” throughout. The Potency entry in experiment [7], in [8], in experiment [9], in experiment [10], in experiment [11] and in experiment [12] was “inactive” throughout. Besides, the Potency entry in experiment [13], in experiment [14], in experiment [15], in experiment [16], in experiment [17] and in [18] was “inactive” in each case. Also, the Potency entry in experiment [19] and in experiment [20] was “inactive” each time.

With `CCC(Oc1ccccc1)C(=O)NC1C(=O)N2C1SC(C)(C)C2C(=O)O` (centres undefined), the Potency result in experiment [1], in experiment [2], in experiment [4], in experiment [5], in [6] and in [7] was “inactive” each time. Moreover, the Potency result in experiment [8], in experiment [9], in [10], in experiment [11], in [12] and in experiment [13] was “inactive” throughout. The Potency entry in experiment [14], in experiment [15], in experiment [16], in experiment [17], in [18] and in experiment [19] was “inactive” each time. In addition, the Potency entry in experiment [20] was “inactive”.

On to `CCC1NC(=O)C(NC(=O)c2ncccc2O)C(C)OC(=O)C(c2ccccc2)NC(=O)C2CC(=O)CCN2C(=O)C(Cc2ccccc2)N(C)C(=O)C2CCCN2C1=O` (centres undefined), for which the Potency in experiment [1] was 8.91 µM (active). For the same molecule, the Potency result in [2], in experiment [3], in [4], in [5], in experiment [6] and in [7] was “inactive” in each case. Also, the Potency entry in experiment [8], in experiment [9], in [10], in [11], in experiment [12] and in [13] was “inactive” each time. For the same molecule, the Potency entry in [14], in experiment [17], in experiment [18], in experiment [19] and in experiment [20] was “inactive” each time.

With `CC1(C)C(/C=C/C=C/C=C/C=C2\N(CCCCS(=O)(=O)O)c3ccc4ccccc4c3C2(C)C)=[N+](CCCCS(=O)(=O)[O-])c2ccc3ccccc3c21`, the Potency result in experiment [1], in [2], in experiment [3], in [4], in experiment [5] and in [6] was “inactive” throughout. The Potency result in experiment [8], in experiment [9], in [10], in experiment [11], in [12] and in [13] was “inactive” throughout. Further, the Potency result in [14], in [15], in experiment [16], in experiment [17], in experiment [18] and in experiment [19] was “inactive” in each case. Moreover, the Potency result in experiment [20] is “inactive”.

As to `COc1ccc(-c2nc3ccc(C4=C(C)CC(=O)NN4)cc3[nH]2)cc1`, the Potency in [1] was 8.91 µM (active). Besides, the Potency entry in [3], in experiment [7], in [9], in experiment [12], in experiment [13] and in experiment [15] was “inactive” each time. The Potency result in experiment [16], in experiment [17] and in experiment [19] was “inactive” in each case.

As for `CCOC(=O)C(CS)NCCN[C@@H](CS)C(=O)OCC` (some centres undefined), the Potency result in [1], in [2], in [3], in experiment [4], in experiment [5] and in experiment [6] was “inactive” each time. For the same molecule, the Potency result in experiment [7], in [8], in experiment [9], in experiment [10], in [11] and in [12] was “inactive” throughout. The Potency result in experiment [13], in [14], in experiment [15], in [16], in experiment [17] and in experiment [18] was “inactive” each time. The Potency entry in [19] and in experiment [20] was “inactive” throughout.

On to `CCC(C)C1NC(=O)C(Cc2ccc(O)cc2)NC(=O)C(N)CSSCC(C(=O)N2CCCC2C(=O)NC(CC(C)C)C(=O)NCC(N)=O)NC(=O)C(CC(N)=O)NC(=O)C(CCC(N)=O)NC1=O` (centres undefined), for which the Potency entry in experiment [1], in [2], in experiment [3], in experiment [4], in experiment [5] and in [6] was “inactive” in each case. Further, the Potency result in experiment [7], in [8], in experiment [9], in experiment [10], in experiment [11] and in experiment [12] was “inactive” throughout. The Potency result in experiment [13], in experiment [14], in experiment [15], in experiment [16], in [17] and in experiment [18] was “inactive” in each case. For the same molecule, the Potency entry in experiment [19] and in [20] was “inactive” throughout.
